Test results from PubChem BioAssay (NCI).
About 79,000 compounds went through this panel and 15% of them were active in at least one assay; those are over-represented in the sample as a whole. Unmarked numbers belong to inactive results. Calls of active or inactive are those of the source. Rule as the data show it: active = growth inhibition above about 70%; inactive = the rest.

Assay: NCI Yeast Anticancer Drug Screen. Data for the cln2 rad14 strain (AID 165);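 also: 0% = growth equal to vehicle treated cultures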
Details: S. cerevisiae cln2 rad14 strain, at 50.0 µM, stronger effect = higher value
How it was run: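 Yeast carrying cln2 and rad14 alterations (cell cycle control and DNA damage repair) were exposed to compounds. Growth inhibition was measured against vehicle-treated controls.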

Row | SMILES | growth inhibition
1 | CN(C)C[C@H]1CC[C@@H](CN(C)C)C1=O | 23.9%
2 | CC1=C(SCCO)C(=O)c2ccccc2C1=O | 67.2%
3 | COC(=O)CCNc1c2ccccc2nc2cccc([N+](=O)[O-])c12 | 89.4% (active)
4 | COC(=O)C1=C(C)NC(C)=C(C(=O)OCCCN2CCC(c3ccccc3)(c3ccccc3)CC2)C1c1cccc([N+](=O)[O-])c1 (centres undefined) | 94.2% (active)
5 | CCOC(=O)c1cnc2c(C(F)(F)F)cccc2c1N=[N+]=[N-] | 84.7% (active)
6 | O=[N+]([O-])c1cc2no[n+]([O-])c2cc1N1CCCCC1 | 90.7% (active)
7 | COC(=O)c1ccc(NCC2=CC(=O)C=CC2=O)cc1O | 89.9% (active)
8 | CCCCCCCCNC(=O)C1=C(C)NC(C)=C(C(=O)NCCCCCCCC)C1 | 35.4%
9 | S=C(Nc1ccc(Cl)c(Cl)c1)SCc1ccc2c(c1)OCO2 | 87.6% (active)
10 | O=S(=O)(CCCl)c1ccccc1Cl | 84.3% (active)
11 | Nc1ccccc1CC(O)C(=O)O (centres undefined) | 13.6%
12 | CC(C)C1=CCC2C(=C1)CCC1C(C)(C(=O)O)CCCC21C (centres undefined) (tested in a mixture with another compound) | 89.8% (active)
13 | CSC(=S)Nc1cc(C)ccn1 | 83% (active)
14 | CC(C)c1cc(C(C)C)c(O)c(C([O-])[O-])c1.CC(C)c1cc(C(C)C)c(O)c(C([O-])[O-])c1.CC(C)c1cc(C(C)C)c(O)c(C([OH2+])[OH2+])c1.CC(C)c1cc(C(C)C)c(O)c(C([OH2+])[OH2+])c1.[Cu+2].[Cu+2].[OH3+].[OH3+] | 53.2%
15 | Cc1cc(I)ccc1N | 62.1%
16 | CC(Br)C(=O)c1ccc2cc(Br)c3ccccc3c2c1 (centres undefined) | 26.5%
17 | O=C(Nc1ccccc1)OCCc1ccc(Cl)c(Cl)c1 | 86% (active)

Row | SMILES | growth inhibition
18 | O=Cc1cccc2ccc3ccccc3c12 | 98.7% (active)
19 | O=[N+]([O-])CC(SCc1ccccc1)c1ccc2c(c1)OCO2 (centres undefined) | 90.2% (active)
20 | CC1(Cl)CC(O)C2(CC1Br)C1(C)OC1C1OC1(Br)C2(C)C (centres undefined) | 42.5%
21 | Cc1cc(O)cc(O)c1N=Nc1ccc([N+](=O)[O-])cc1 | 72.7% (active)
22 | CCCCCCCCCCCCCC[N+](C)(CC(=O)[O-])Cc1ccccc1 (centres undefined) | 93.8% (active)
23 | CC(=O)OCc1ccc(O)c(C=O)c1 | 49.7%
24 | Cc1ccc2ccc3cccc4ccc1c2c34 | 14.2%
25 | Cc1nc(-[n+]2nc(-c3ccncc3)nn2-c2ccccc2)sc1C | 63.9%
26 | CCCCCCCCCCC(=O)Cl | 31.9%
27 | COC1C=COC2(C)Oc3c(C)c(O)c4c(c3C2=O)/C(=N/C2CCC(O)OC2C)C=C(NC(=O)/C(C)=C\C(=O)C2CC2C(O)C(C)C(O)C(C)C(OC(C)=O)C1C)C4=O (centres undefined) | 81.4% (active)
28 | S=c1[nH]nc(Nc2ccc(Cl)cc2)s1 | 90.5% (active)
29 | O=C1CSC(/C=C/c2ccccc2)N1c1ccc(-c2ccc(-n3c(-c4ccccc4)nc4ccccc4c3=O)cc2)cc1 (centres undefined) | 32.5%
30 | O=C1C=CC(=O)N1c1ccc2c(c1)Cc1cc(NC(=O)C(F)(F)F)ccc1-2 | 62.9%
31 | Brc1ccc(-c2cc3c(cc2C2SCCS2)OCO3)cc1 | 21.1%
32 | Oc1ccc2ccccc2c1C(c1ccc(Cl)cc1)c1c(O)ccc2ccccc12 | 76.8% (active)
33 | C[CH2][Sn]([CH2]C)([O]C(=O)C(OC(C)=O)c1ccccc1)[O]C(=O)C(OC(C)=O)c1ccccc1 (centres undefined) | -23.2%
34 | Cc1ccc2ccc(O)cc2c1 | 82% (active)
